Hits are enriched below; roughly 7.5% of the tested compounds scored in any of these assays.
Rab9 prom act – qHTS Assay for Rab9 Promoter Activators; Potency, µM (titrated, usually from 9.22 µM), usual class: activators; AID 485297, 2010; 320,000 compounds, 2.8% hits; Huh7 Rab9 promoter-luciferase reporter, luminescence, 24 h; note: nearly all actives have a fitted effect of over 60% in size
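Cells were plated at 1500 per well in reduced-serum medium with 10% FBS and left 2 h. Compound in DMSO was then added for 24 h at 37 °C. Reporter signal was read by luminescence after 10 min with luciferase detection reagent.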
SMN2 splice up – qHTS Assay for Enhancers of SMN2 Splice Variant Expression; HEK293 SMN2-luciferase splicing reporter, luminescence, 30-36 h; Potency, µM (highest dose often 46.1 µM), most hits filed as activators; 210,000 compounds, 2.8% hits; note: nearly all actives have a fitted effect of over 55% in size
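qHTS luciferase splicing reporter: luminescence rises when SMN2 exon 7 is included in transfected HEK293 cells. Compound exposure lasted 30-36 h at 37C, with 4.5 mM final sodium butyrate as control, followed by a ONE-Glo read.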
NPC1 prom act – qHTS Assay for NPC1 Promoter Activators; 320,000 compounds, 2.4% hits; Potency, µM (doses to about 9.22 µM), actives largely listed as activators; AID 485313, 2010; Huh7 NPC1 promoter luciferase reporter, 24 h; note: nearly all actives have a fitted effect of over 60% in size
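In 1536-well qHTS, Huh7 cells harboring an NPC1 promoter–luciferase construct received compound for 24 h; activation was quantified by luminescence following luciferase reagent addition.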
ELG1 genotoxic – qHTS screen for small molecules that induce genotoxicity in human embryonic kidney (HEK293T) cells expressing luciferase-tagged ELG1; HEK293T ELG1-luciferase reporter, luminescence, 16 h; Potency, µM (titrated, usually from 46 µM), most hits filed as activators; 330,000 compounds, 1.3% hits; note: nearly all actives have a fitted effect of over 60% in size
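HEK293T cells expressing luciferase-tagged ELG1 were exposed to compound or DMSO vehicle for 16 hr at 37 °C and 5% CO2. Luciferase activity was then measured with ONE-Glo after 30 min at room temperature.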
FLuc counter – qHTS profiling assay for firefly luciferase inhibitor/activator using purifed enzyme and Km concentrations of substrates (counterscreen for miR-21 project). purified FLuc, Km substrates, luminescence inhibition. Potency, µM (highest dose often 57.5 µM), most hits filed as inhibitors. 360,000 compounds, 6.9% hits. AID 588342, 2011; note: nearly all actives have a fitted effect of over 55% in size
Target sequence (P08659 whole entry, looked up): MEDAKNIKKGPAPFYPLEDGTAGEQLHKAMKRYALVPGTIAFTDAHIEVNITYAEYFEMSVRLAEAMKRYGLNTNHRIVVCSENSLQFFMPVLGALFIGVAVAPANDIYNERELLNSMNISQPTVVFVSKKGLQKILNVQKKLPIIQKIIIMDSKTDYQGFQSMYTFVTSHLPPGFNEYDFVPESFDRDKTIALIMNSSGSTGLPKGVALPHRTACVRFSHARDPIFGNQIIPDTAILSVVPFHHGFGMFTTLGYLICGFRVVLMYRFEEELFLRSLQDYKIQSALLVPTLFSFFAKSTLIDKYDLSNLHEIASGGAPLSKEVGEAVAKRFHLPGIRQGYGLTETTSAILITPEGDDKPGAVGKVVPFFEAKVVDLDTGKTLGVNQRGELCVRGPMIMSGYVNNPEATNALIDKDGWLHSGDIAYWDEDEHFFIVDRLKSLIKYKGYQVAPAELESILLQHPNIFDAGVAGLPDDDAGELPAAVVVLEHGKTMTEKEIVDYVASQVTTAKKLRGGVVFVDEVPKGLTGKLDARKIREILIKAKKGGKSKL
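Purified P. pyralis luciferase, 10 nM final, with Km-level 10 uM D-luciferin and 10 uM ATP in 50 mM Tris acetate pH 7.5, 10 mM Mg acetate, 0.01% Tween-20, 0.05% BSA; 6-point qHTS titration about 60 µM downward; luminescence read.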
Luc counter – Counterscreen for Luciferase (Kinase-Glo TM) Inhibition. 200,000 compounds, 0.28% hits. Kinase-Glo luciferase, ATP luminescence, 8 min. Luciferin 4-monooxygenase (Photuris pensylvanica), Q27757. Potency, µM (titrated, usually from 38.3 µM), hits mostly inhibitors; note: nearly all actives have a fitted effect of over 60% in size
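Recombinant Kinase-Glo luciferase, 10 uM ATP (linear range), luciferin; imidazole pH 7.2 / KCl / MgCl2 / Tween / BSA buffer; 8 min RT; luminescence.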
Large screens that a line does not name were inactive; ! = a repeat was not active. Calls come from the whole dose curve; as a rule, active = well fitted curve in the direction sought with a large enough effect; inconclusive = small, poorly fitted or top-dose-only effect, or another doubt; inactive = no such curve, though single readings can be large; an effect the other way counts as inactive or inconclusive.

CC(C)Oc1ccc(CNS(=O)(=O)c2ccc(-c3cc(C(F)(F)F)on3)s2)cc1	none (no result: Rab9 prom act, SMN2 splice up, NPC1 prom act, ELG1 genotoxic, Luc counter)
O=C(Nc1cccc(O)c1)c1cc(-c2ccco2)on1	ELG1 genotoxic inconclusive, FLuc counter 0.953µM
COc1ccc(-c2nc3ccccc3n2Cc2ccccc2)cc1	FLuc counter inconclusive
Cc1ccc(Nc2ncnc3nc[nH]c23)cc1Cl	Rab9 prom act 3.2µM, SMN2 splice up inconclusive, NPC1 prom act 3.5µM, ELG1 genotoxic 5.8µM, FLuc counter inconclusive
O=C(COc1ccc(Cl)cc1)NNC(=O)c1ccccn1	none
COc1ccc(NC(=O)C#Cc2ccccc2)cc1	Rab9 prom act inconclusive, NPC1 prom act 1.4µM, ELG1 genotoxic inconclusive, FLuc counter 8.5µM (no result: SMN2 splice up, Luc counter)
O=C(CSc1ccc(-c2ccccc2)nn1)c1ccccc1	Rab9 prom act inconclusive, SMN2 splice up inconclusive, NPC1 prom act inconclusive, ELG1 genotoxic inconclusive, FLuc counter 16.9µM
Cc1cc(OCCCCOc2ccc(S(N)(=O)=O)c(C)c2)ccc1S(N)(=O)=O	none (no result: SMN2 splice up, Luc counter)
O=C(Nc1ccc([N+](=O)[O-])cc1Cl)c1cc(Cl)ccc1O	Rab9 prom act 0.1µM, SMN2 splice up 25µM!, NPC1 prom act 0.065µM, ELG1 genotoxic inconclusive, FLuc counter 0.21µM
CCOC(=O)CN1C(=O)S/C(=C/c2ccc3c(c2)n(C)c(=O)n3C)C1=O	SMN2 splice up 16µM, ELG1 genotoxic 21µM, FLuc counter inconclusive
Nc1nnc(-c2ccccc2F)s1	FLuc counter inconclusive (no result: SMN2 splice up)
Cc1ccc(-n2nc3ccc(N)cc3n2)c(C)c1	ELG1 genotoxic inconclusive, FLuc counter 7.6µM (no result: SMN2 splice up, Luc counter)
O=C(CSc1ccccc1C(=O)NCc1ccccc1)NC1CCCCCCC1	FLuc counter 24µM
COc1cccc(NC(=O)Nc2ccc3nc(C)c(C)nc3c2)c1	FLuc counter inconclusive (no result: SMN2 splice up, Luc counter)
O=C(Nc1ccc2c(c1)CCC2)c1cc2ccccc2o1	Rab9 prom act 1.26µM, SMN2 splice up 12.6µM, NPC1 prom act 1.26µM, ELG1 genotoxic 1.64µM, FLuc counter 1.35µM
Cc1nc2ccc(NC(=O)c3cccc(C(F)(F)F)c3)cc2o1	ELG1 genotoxic inconclusive
CN(C)c1ccc(/C=C(\Cl)c2nc3ccccc3s2)cc1	Rab9 prom act 1µM, NPC1 prom act 2.5µM, ELG1 genotoxic inconclusive, FLuc counter 1.2µM, Luc counter 13µM
CCCOc1ccc(C(=O)Nc2ccc3c(c2)OCCO3)cc1	Rab9 prom act 0.562µM, NPC1 prom act 0.355µM, ELG1 genotoxic 2.91µM, FLuc counter 1.2µM (no result: SMN2 splice up, Luc counter)
CCOc1cccc(C(=O)N/N=C/c2ccoc2)c1	ELG1 genotoxic inconclusive, FLuc counter 13µM (no result: SMN2 splice up, Luc counter)
CC(C)c1ccc(NC(=O)c2ccccc2NC(=O)C2CC=CCC2C(=O)O)cc1 (centres undefined)	ELG1 genotoxic inconclusive, FLuc counter 27µM (no result: SMN2 splice up, Luc counter)
CCc1cccc(-n2c(=O)c3cccnc3n2CC(=O)Nc2c(C)cc(C)cc2C)c1	none (no result: Rab9 prom act, SMN2 splice up, NPC1 prom act, ELG1 genotoxic, Luc counter)
O=C(COc1ccc(Cl)cc1)Nc1cccc(S(=O)(=O)NC2=NCCCCC2)c1	FLuc counter 15µM (no result: SMN2 splice up, Luc counter)
O=C(CCC(=O)c1cccs1)NC(c1ccccc1)c1ccccc1	none
Clc1ccc(-c2noc(/C=C/c3ccccc3)n2)cc1	ELG1 genotoxic inconclusive, FLuc counter inconclusive (no result: SMN2 splice up, Luc counter)
COc1ccc(C(=O)CSc2ccc(-c3ccc(C)cc3)nn2)cc1	SMN2 splice up 14.1µM, FLuc counter 10.7µM
CN(C)S(=O)(=O)c1cccc(-c2nnc(-c3ccccc3)o2)c1	Rab9 prom act inconclusive, NPC1 prom act inconclusive, ELG1 genotoxic inconclusive, FLuc counter 23.9µM
COc1ccc(B(O)O)cc1	none (no result: Rab9 prom act, NPC1 prom act, ELG1 genotoxic, FLuc counter)
COc1cccc(NC(=O)NCc2ccccc2F)c1	Rab9 prom act inconclusive, ELG1 genotoxic inconclusive, FLuc counter 17µM
Cc1ccc(CCNC(=O)c2c(C)oc3ncn(CC(C)C)c(=O)c23)cc1	none (no result: Rab9 prom act, SMN2 splice up, NPC1 prom act, ELG1 genotoxic, Luc counter)
